Assay outcomes: PubChem BioAssay, National Center for Advancing Translational Sciences (NCATS)
Many of the other results were omitted from the sample, so hits are more common in it than they were.
Cycloheximide cs: counter-screen hit for Shiga toxin inhibitors, cycloheximide | cell reporter, cycloheximide protein synthesis inhibition counterscreen | AID 2314 | max response, % | 300,000 compounds, 12% hits; in the data active = max response mostly above about 13%, no sharp cut-off; inactive = mostly below about 14%; also: read at 38.3 µM for the half of the compounds with a filed dose
AmpC detergent: inhibitors of E. coli AmpC beta-lactamase with detergent | AmpC hydrolysis of nitrocefin, absorbance 480 nm, 0.01% Triton | 370,000 compounds, 0.041% hits | P00811 | Potency, µM (highest dose often 114 µM), hits mostly inhibitors; also: nearly all actives have a fitted effect of over 25% in size
Target sequence (P00811 whole entry, looked up): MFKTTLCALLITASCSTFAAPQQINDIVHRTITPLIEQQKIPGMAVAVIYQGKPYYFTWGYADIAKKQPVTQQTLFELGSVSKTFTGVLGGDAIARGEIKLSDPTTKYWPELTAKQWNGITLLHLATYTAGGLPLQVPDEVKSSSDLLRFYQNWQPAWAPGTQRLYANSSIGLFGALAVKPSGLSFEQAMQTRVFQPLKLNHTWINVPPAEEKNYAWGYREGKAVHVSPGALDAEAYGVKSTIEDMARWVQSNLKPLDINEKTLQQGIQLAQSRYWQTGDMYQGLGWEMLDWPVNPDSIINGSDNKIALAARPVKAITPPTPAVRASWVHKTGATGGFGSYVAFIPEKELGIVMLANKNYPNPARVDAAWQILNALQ
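20 mM phosphate pH 7.0 + 0.01% (detergent screen) or 0.0001% Triton X-100; 5.3 nM AmpC reagent; cpd preinc 15 min RT; nitrocefin (800 uM stock) to start; A480 q20 s × 4 min; Activity was normalised to no-enzyme and no-compound control wells.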
NS1 inh: blocks influenza NS1 protein function; Potency, µM (series often up to 46.1 µM); 270,000 compounds, 0.4% hits; AID 2326; calls by dose curve; also: actives are rising curves; nearly all actives have a fitted effect of over 50% in size
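Recovery from NS1-induced slow growth read by OD600 in budding yeast switched to galactose assay medium (pH 6.0, -URA) at 1:100 dilution. Compound 23 nl per well; the matching strain lacking NS1 serves as control.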
Shiga toxin inh: Shiga toxin inhibition. Vero cells, Shiga toxin protein synthesis inhibition reporter. inhibition, % at 38.7 µM. 290,000 compounds, 9.2% hits; in the data active = inhibition mostly above about 28%, no sharp cut-off; inactive = mostly below about 43%
AmpC no deterg: inhibitors of E. coli AmpC beta-lactamase without detergent; AmpC nitrocefin hydrolysis, absorbance 480 nm, 0.0001% Triton; Potency, µM (series often up to 57.1 µM), most hits filed as inhibitors; 330,000 compounds, 0.52% hits; also: nearly all actives have a fitted effect of over 20% in size
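20 mM phosphate pH 7.0 + 0.01% (detergent screen) or 0.0001% Triton X-100; 5.3 nM AmpC reagent; cpd preinc 15 min RT; nitrocefin (800 uM stock) to start; A480 q20 s × 4 min; Activity was normalised to no-enzyme and no-compound control wells.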
Each line names hits and unclear results; the compound was inactive in the other large screens. Unless noted, calls follow the shape of the dose curve; as a rule, active = well fitted curve in the direction sought with a large enough effect; inconclusive = small, poorly fitted or top-dose-only effect, or another doubt; inactive = no such curve, though single readings can be large; an effect the other way counts as inactive or inconclusive.

CCOc1cc(CNc2ccc(O)cc2)cc(Br)c1OCc1ccccc1F	AmpC no deterg 4µM
C/C(=C\C(=O)c1ccc(Cl)cc1Cl)N(C)C	Shiga toxin inh 32 (no result: NS1 inh)
O=C(Nc1ccc(F)cc1F)c1cc(-c2ccco2)on1	Cycloheximide cs 31, AmpC detergent inconclusive, Shiga toxin inh 93
Cc1ccccc1-c1cc(-c2ccccc2O)on1	Cycloheximide cs 51.5, Shiga toxin inh 75.6
COc1ccc(C2/C=C\CN([S+](=O)([O-])c3ccc4ccccc4c3)C(C)C(=O)N2Cc2ccc(F)cc2)cc1 (stereo unspecified)	Shiga toxin inh 148.5 (no result: AmpC detergent, NS1 inh, AmpC no deterg)
CCOC(=O)c1c(-c2ccccc2)oc2ccc(OC(C)=O)cc12	none
CC(=O)Nc1ccc(NC(=O)Nc2ccccc2)cc1	Cycloheximide cs 25, Shiga toxin inh 64
Cc1cccc(/C=C(\C(=O)O)c2ccc(S(=O)(=O)N3CCCC3)s2)c1	AmpC no deterg 31.6µM (no result: Cycloheximide cs, AmpC detergent, NS1 inh, Shiga toxin inh)
CC(C)c1ccc(/C=C2\C=C(c3ccc4ccccc4c3)OC2=O)cc1	none (no result: Cycloheximide cs, AmpC detergent, Shiga toxin inh, AmpC no deterg)
COCC1CCN(C(=O)c2cc(COc3ccccc3SC)on2)C1 (stereo unspecified)	none
O=C(O)CCc1c(C(=O)O)[nH]c2cc(Cl)cc(Cl)c12	none (no result: AmpC detergent, NS1 inh, AmpC no deterg)
Cc1cccnc1NC(=S)NC(=O)/C=C/c1ccccc1	Cycloheximide cs 30.9, Shiga toxin inh 77.6
CC1=C(C(=O)OC2CCCCCC2)C(c2ccc(C)o2)C2=C(CCCC2=O)N1 (stereo unspecified)	Shiga toxin inh active
COc1ccccc1N1CCN(C(=O)c2ccc(N3CCCCS3(=O)=O)cc2)CC1	none
CC(=O)Nc1ccc(C2=NN(c3ccccc3)C(c3cccs3)C2)cc1 (stereo unspecified)	Cycloheximide cs 70, Shiga toxin inh 88 (no result: NS1 inh)
Cc1cccc(/C(N)=N/OC(=O)c2cccc3ccccc23)c1	Cycloheximide cs 20.6, Shiga toxin inh 59.2
CN(CCc1ccccc1)C(=O)c1cccc(NC(=O)Cc2cccc([N+](=O)[O-])c2)c1	none (no result: Cycloheximide cs, AmpC detergent, NS1 inh, Shiga toxin inh)
CN(C)C(=O)c1ccc(COc2ccccc2Br)o1	Cycloheximide cs 43, Shiga toxin inh 86
CCCOc1ccc(/C=N/O)cc1	none
CN1CCN(c2cnn(-c3ccccc3)c(=O)c2Br)CC1	Cycloheximide cs 29, Shiga toxin inh 53 (no result: NS1 inh)
Cc1ccc(O)c(C(=O)c2cnn(C(=O)Cc3csc(C)n3)c2)c1	AmpC detergent inconclusive
Cc1nc2cc(NC(=O)N3CCC(c4ccccc4)C3)ccc2n1C (stereo unspecified)	Cycloheximide cs 27, AmpC detergent inconclusive, Shiga toxin inh 99
COc1cccc(CNC(=O)CCC(=O)N2CC(C)Sc3ccccc32)c1 (stereo unspecified)	none (no result: Cycloheximide cs, NS1 inh, Shiga toxin inh, AmpC no deterg)
COc1cc(/C=C/c2ccc3cccc(O)c3n2)c(Br)cc1O	Cycloheximide cs 40.2, Shiga toxin inh 93.4
Cc1ccc(OCCCn2cc(C#N)c3ccccc32)cc1	Cycloheximide cs 24, Shiga toxin inh 68
Cc1ccc(NC(=O)CSc2nn(-c3ccc(Cl)cc3)c(=S)s2)cc1S(=O)(=O)N(C)C	none
O=C(Nc1nnc(S(=O)(=O)N2CCCCC2)s1)c1ccc(F)cc1	none (no result: Cycloheximide cs, NS1 inh, Shiga toxin inh, AmpC no deterg)
Cc1ccc(OCC(=O)NC(=S)Nc2ccccn2)c(Br)c1	Cycloheximide cs 28, Shiga toxin inh 83
Cc1noc(NS(=O)(=O)c2ccc(N/C=C/C(=O)c3cccnc3)cc2)c1C	Cycloheximide cs 16, Shiga toxin inh 43
CCOc1ccc(C2C(C(=O)c3cccs3)=C(O)C(=O)N2Cc2cccnc2)cc1 (stereo unspecified)	none (no result: NS1 inh)
Cc1cc2nc(C3CCCN(C(=O)NCc4ccccc4)C3)[nH]c2cc1C (stereo unspecified)	Cycloheximide cs 34.5
COc1ccccc1NC(=S)NC(=O)c1ccc(Cn2cc(Br)cn2)cc1	none
CCCCN1C(=O)C(=O)c2cc(Cl)ccc21	none (no result: Cycloheximide cs, AmpC detergent, NS1 inh, Shiga toxin inh)
CC(c1ccccc1)c1nnc(NC(=O)c2ccc3c(c2)OCO3)s1 (stereo unspecified)	none
O=C(Nc1scc(-c2ccccc2)c1C(=O)O)c1ccc(F)cc1	Cycloheximide cs 24, AmpC detergent inconclusive, Shiga toxin inh 20
Brc1ccc(-c2cc3c(N4CCN(c5ccccc5)CC4)nccn3n2)cc1	none (no result: Cycloheximide cs, NS1 inh, Shiga toxin inh, AmpC no deterg)
c1ccc(-c2csc(-n3cccn3)n2)cc1	Cycloheximide cs 51, AmpC detergent inconclusive (no result: NS1 inh)
O=C(NCCc1ccccc1)c1ccccc1[N+](=O)[O-]	Cycloheximide cs 22.5, Shiga toxin inh 43.8
Oc1ccccc1/C=N/NC(=S)NC1CC2CCC1C2 (stereo unspecified)	Cycloheximide cs 32, Shiga toxin inh 45
CC(C)(C)NC(=O)N1CCC(C(=O)O)CC1	none (no result: Cycloheximide cs, NS1 inh, Shiga toxin inh, AmpC no deterg)
COc1ccc(CCC(=O)NCCNC(=O)CCc2ccc(OC)cc2)cc1	none (no result: Shiga toxin inh)
